The source of these data is PubChem BioAssay (NCI).

Experiment [1] is described as follows: NCI Yeast Anticancer Drug Screen. Data for the rad50 strain (AID 155).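 Note: 0% = growth of vehicle-only cultures of the same strain.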 Particulars: S. cerevisiae rad50 strain growth inhibition; at 50.0 µM; stronger effect = higher value. In a few lines: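 Yeast carrying a defined DNA repair defect were exposed to test compounds, and growth was compared with vehicle-treated controls to give percent inhibition.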
A short description of experiment [2]: NCI Yeast Anticancer Drug Screen. Data for the mec2-1 strain (AID 157). Particulars: S. cerevisiae mec2-1 strain, at 50.0 µM, stronger effect = higher value. In a few lines: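 Mutant yeast (mec2-1) grown with compound; growth inhibition relative to vehicle control reported.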
Experiment [3] is described as follows: NCI Yeast Anticancer Drug Screen. Data for the sgs1 mgt1 strain (AID 161).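 Note: 0% = growth of cultures given vehicle only.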 Particulars: S. cerevisiae sgs1 mgt1 strain, at 50.0 µM, stronger effect = higher value. Summed up: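 Yeast cells carrying a defined DNA-repair defect were exposed to test compounds. Growth inhibition was measured relative to vehicle-treated controls.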
Experiment [4] can be described thus: NCI Yeast Anticancer Drug Screen. Data for the cln2 rad14 strain (AID 165).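 Note: 0% = growth equal to vehicle treated cultures.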 As to conditions: S. cerevisiae cln2 rad14 strain, at 50.0 µM, stronger effect = higher value. Summed up:
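Readout is yeast growth inhibition versus vehicle-treated controls, using a strain with cln2 and rad14 alterations exposed to compound.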

Experiment [5] can be described thus: NCI Yeast Anticancer Drug Screen. Data for the bub3 strain (AID 167). Particulars: S. cerevisiae bub3 mutant strain, at 50.0 µM, stronger effect = higher value. Summed up: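 Compounds were applied to a genetically altered yeast strain carrying a cell-cycle control defect. Growth inhibition was scored against vehicle-treated controls.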
Experiment [6] is described as follows: NCI Yeast Anticancer Drug Screen. Data for the mlh1 rad18 strain (AID 175). Particulars: S. cerevisiae mlh1 rad18 strain growth inhibition; at 50.0 µM; stronger effect = higher value. In a few lines:
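Genetically defined yeast (DNA repair-deficient) exposed to compounds; growth inhibition determined relative to vehicle.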

Each structure is given as a SMILES string. Compounds without any hit were thinned out: in the full panel of roughly 79,000, 15% have a hit. A number with no mark means an inactive call. Active and inactive are the calls of the source. Cut-off read from the data, not from the text of the source: active = growth inhibition above about 70%; inactive = the rest.

In the case of `CCN(CC)CCN1C(=O)c2cccc3c(N)c(OC)cc(c23)C1=O`, the growth inhibition is 47.5% in experiment [1]; -27.8% in experiment [2]; -20.8% in experiment [3]; -11.9% in experiment [4]; -24.2% in experiment [5]; -48.3% in experiment [6].
Take `c1ccc(-c2cc(-c3ccccc3)n(-c3ccccc3)c2-c2ccccc2)cc1`: the growth inhibition in experiment [1] is 8.45%; in experiment [2], 5.85%; in experiment [3], 0.45%; in experiment [4] it was -5.35%; in experiment [5], 24.4%; in experiment [6], -3.35%.
Consider `CCOC(=O)c1c(/N=C/c2cc(Br)cc(Br)c2O)sc2c1CCCC2`, for which the growth inhibition in experiment [1] was -14.2%; in experiment [2], -19.1%; in experiment [3] it was -13.2%; in experiment [4] it was -15.1%; in experiment [5], -13.9%; in experiment [6], -25.1%.
Regarding `CC1OC(n2cc(Cl)c(=O)[nH]c2=O)C=C(OC(=O)c2ccccc2)C1=O` (stereo not drawn), the growth inhibition was -18.6% in experiment [1]; -27.4% in experiment [2]; -24.9% in experiment [3]; -16.8% in experiment [4]; -22.4% in experiment [5]; -28.9% in experiment [6].
With `COc1ccc(Nc2nc(C#N)c(N)s2)cc1`, the growth inhibition in experiment [1] was 3.75%; in experiment [2], -12.6%; in experiment [3] it was -0.15%; in experiment [4] it was -0.2%; in experiment [5], -27%; in experiment [6] it was -9.5%.
As to `CCc1cccc(C)c1NC(=O)C(=O)CC(=O)CS(=O)(=O)c1ccc(C)cc1`, the growth inhibition is -13.4% in experiment [1]; -15.2% in experiment [2]; -6% in experiment [3]; -0.8% in experiment [4]; -8.8% in experiment [5]; 12.5% in experiment [6].
Take `N#C/C(=N\NC(=O)c1ccncc1)c1ccc(Cl)cc1`: the growth inhibition was -3% in experiment [1]; 3.6% in experiment [2]; 3.75% in experiment [3]; -30.2% in experiment [4]; -9.75% in experiment [5]; 4.65% in experiment [6].
For the molecule `O=c1[nH][nH]c(=O)c2[nH]cnc12`, the growth inhibition in experiment [1] was -11.9%; in experiment [2], -8.2%; in experiment [3], 29.1%; in experiment [4], -62.6%; in experiment [5], -6.3%; in experiment [6], -10%.
Take `COc1cc(O)c2c(c1)C(=O)c1cc(C)cc(O)c1C2=O`: the growth inhibition was -15.1% in experiment [1]; -22.9% in experiment [2]; -18.6% in experiment [3]; -21.1% in experiment [4]; -26.2% in experiment [5]; -10.8% in experiment [6].
With `CSc1[nH]c2ncnc(Cl)c2c1C#N`, the growth inhibition was 23.6% in experiment [1]; 10.3% in experiment [2]; 15.9% in experiment [3]; -21.8% in experiment [4]; -27.3% in experiment [5]; 21.7% in experiment [6].
For the molecule `O=S(=O)(O)C(O)Cc1cccc2ccccc12` (stereo not drawn), the growth inhibition in experiment [1] is 2.2%; in experiment [2], -8.25%; in experiment [3] it was 1.3%; in experiment [4], -40.2%; in experiment [5], -17.8%; in experiment [6] it was -0.3%.
Consider `CCOc1ccc2[nH]c(C)c(CC(=O)O)c2c1`, for which the growth inhibition in experiment [1] is -3.7%; in experiment [2], -9.25%; in experiment [3], -13.5%; in experiment [4], -16.4%; in experiment [5] it was 9.3%; in experiment [6], -7.2%.
For the molecule `NC(Cc1ccccc1)C(=O)Nc1cccnc1` (stereo not drawn), the growth inhibition in experiment [1] was -17.4%; in experiment [2], 15.2%; in experiment [3], 7.75%; in experiment [4] it was -44.6%; in experiment [5], 15.8%; in experiment [6], -5.75%.
Turning to `COC(=O)C1C2CC3C(OC(=O)C31)C2OC(=O)[C@](OC)(c1ccccc1)C(F)(F)F` (stereo partly drawn), the growth inhibition in experiment [1] is 24.2%; in experiment [2], 20.9%; in experiment [3], 10.6%; in experiment [4], -25.4%; in experiment [5] it was 15.5%; in experiment [6], 28.6%.
For `O=C(NC(=S)Nc1cccc2ccccc12)c1ccccc1F`, the growth inhibition in experiment [1] is 30.9%; in experiment [2] it was 15.1%; in experiment [3], 37.1%; in experiment [4], 5.3%; in experiment [5] it was 44%; in experiment [6], 28.4%.
With `COC(=O)N/N=C(/C)c1ccco1`, the growth inhibition in experiment [1] was 8.75%; in experiment [2], 27.9%; in experiment [3] it was 3.55%; in experiment [4], 1.55%; in experiment [5] it was 14.8%; in experiment [6], 16.2%.
On to `COC(=O)C(=O)c1c(C2CC2)[nH]c2[nH]n(-c3ccccc3)c(=O)c2c1=O`, for which the growth inhibition is 11% in experiment [1]; 20.1% in experiment [2]; 12.4% in experiment [3]; -9.2% in experiment [4]; -1.1% in experiment [5]; 3.6% in experiment [6].
On to `CC1=NN(c2nc(N)nc(CCl)n2)C(C)(C)C1`, for which the growth inhibition in experiment [1] is -8.1%; in experiment [2], -0.1%; in experiment [3], -6.7%; in experiment [4] it was -4.75%; in experiment [5], 17.1%; in experiment [6], -77.9%.
As for `O=P(c1ccccc1)(c1ccccc1)N1CC1c1ccccc1` (stereo not drawn), the growth inhibition in experiment [1] is 8.95%; in experiment [2], 12.9%; in experiment [3] it was 3.2%; in experiment [4] it was -3.45%; in experiment [5] it was 4.6%; in experiment [6], 10.1%.
Regarding `CN1C(=O)N(C)C2(CCN(CCCCCCF)CC2)C1=O`, the growth inhibition in experiment [1] is -10.2%; in experiment [2], -19.9%; in experiment [3] it was -34.2%; in experiment [4] it was -6.9%; in experiment [5], -18.6%; in experiment [6], -29.4%.
Take `COc1cc(/C=C2/C(=O)N(c3ccccc3)N=C2C)cc(OC)c1OC`: the growth inhibition in experiment [1] was 12.6%; in experiment [2] it was -3.4%; in experiment [3], 24.1%; in experiment [4] it was 2.5%; in experiment [5], 11.6%; in experiment [6] it was 17.9%.
With `CCCc1cc(=O)oc2c3c(cc(OC(C)C)c12)O[C@H](C)[C@H](C)[C@@H]3O`, the growth inhibition in experiment [1] is 3.55%; in experiment [2], 0.15%; in experiment [3] it was -10.8%; in experiment [4], -1.45%; in experiment [5], -7.6%; in experiment [6], 18.8%.
Consider `CCCCONC(N)=O`, for which the growth inhibition in experiment [1] was -12.2%; in experiment [2], -11.1%; in experiment [3], -23.4%; in experiment [4], 7.75%; in experiment [5] it was -5.15%; in experiment [6], -5.95%.
As for `O=C(CSc1nc2ccccc2c2ccccc12)c1ccccc1`, the growth inhibition in experiment [1] is 9.25%; in experiment [2] it was -42.5%; in experiment [3], -4.4%; in experiment [4], -52%; in experiment [5] it was -42.8%; in experiment [6] it was 12.8%.
Turning to `CC(C=O)CCC(C)(O)C=O` (stereo not drawn), the growth inhibition in experiment [1] was -9.4%; in experiment [2] it was -7.8%; in experiment [3], -7%; in experiment [4], 8.65%; in experiment [5] it was -10.5%; in experiment [6] it was 1.45%.
Regarding `O=C1c2cc(Cl)ccc2-c2c(Cl)cccc21`, the growth inhibition is 22.9% in experiment [1]; -4.95% in experiment [2]; -10.9% in experiment [3]; 2.05% in experiment [4]; 4.05% in experiment [5]; -14.9% in experiment [6].
Turning to `CP(=O)(CCSc1ccccc1)c1ccccc1` (stereo not drawn), the growth inhibition is -12.5% in experiment [1]; -20.5% in experiment [2]; -0.85% in experiment [3]; 23.6% in experiment [4]; -10.7% in experiment [5]; -21.1% in experiment [6].
As to `COc1ccc(C(C)O)cc1` (stereo not drawn), the growth inhibition in experiment [1] is 23.2%; in experiment [2], 3.2%; in experiment [3], 6.25%; in experiment [4] it was 12.9%; in experiment [5] it was -5.65%; in experiment [6], 9.15%.
Regarding `CC(C)(C)OC(=O)CN1C(=O)CCC1=O`, the growth inhibition in experiment [1] is 6.25%; in experiment [2], 8.65%; in experiment [3], 20.2%; in experiment [4], -26.1%; in experiment [5], 4.45%; in experiment [6] it was -5.15%.
Turning to `COc1ccc(N/N=C2\CCOc3ccc(C)cc3C2=O)cc1`, the growth inhibition in experiment [1] was 53.6%; in experiment [2], 27.8%; in experiment [3] it was 42.5%; in experiment [4], 14.6%; in experiment [5], 52%; in experiment [6] it was 46.7%.
In the case of `CCN(CC)c1ccc2c(c1)C(O)c1ccccc1-2` (stereo not drawn), the growth inhibition is -3.75% in experiment [1]; -20.4% in experiment [2]; -5.7% in experiment [3]; -12.4% in experiment [4]; 14.4% in experiment [5]; 17.6% in experiment [6].
Regarding `CCN(CC)CC(O)C=O` (stereo not drawn), the growth inhibition in experiment [1] was 10.6%; in experiment [2] it was -6.7%; in experiment [3], -3.85%; in experiment [4], 3.85%; in experiment [5], -9.5%; in experiment [6] it was 6.7%.
Take `C/C(=N\NC(N)=O)c1ccc(Cl)c(-n2cccc2)c1`: the growth inhibition was 12.3% in experiment [1]; 3.65% in experiment [2]; 32.7% in experiment [3]; 14.3% in experiment [4]; 32.1% in experiment [5]; 31.2% in experiment [6].
With `CCCC(=O)C1=C(O)C(CC2=C(O)C(C)(C)C(=O)C(C(=O)CCC)=C2O)=C(O)C(C)(C)C1=O`, the growth inhibition in experiment [1] was 26.3%; in experiment [2], -12.4%; in experiment [3] it was -2.5%; in experiment [4], 1%; in experiment [5], -0.15%; in experiment [6], 1.3%.
For `CC1=C(Br)C(=O)C(c2c(C)cc(C)cc2C)=C(Br)C1=O`, the growth inhibition in experiment [1] was 97.5% (active); in experiment [2] it was 98% (active); in experiment [3], 98.2% (active); in experiment [4], 92.8% (active); in experiment [5], 97.5% (active); in experiment [6], 98.5% (active).
For `O=C(O)c1ccccc1CC(Cc1ccccc1)C(=O)O` (stereo not drawn), the growth inhibition is -14.7% in experiment [1]; -3.4% in experiment [2]; -10.9% in experiment [3]; -8.5% in experiment [4]; -12.4% in experiment [5]; 14% in experiment [6].
For `C[N+](C)(C)CCc1ccc2ccccc2c1`, the growth inhibition was 12.2% in experiment [1]; 11.8% in experiment [2]; 9.35% in experiment [3]; 0.1% in experiment [4]; 5.7% in experiment [5]; 12.8% in experiment [6].
Turning to `O=C(N/C(=C\c1ccccc1[N+](=O)[O-])c1nc2ccccc2[nH]1)c1ccccc1`, the growth inhibition is -3.4% in experiment [1]; -1.45% in experiment [2]; 1.2% in experiment [3]; -1.15% in experiment [4]; 6.85% in experiment [5]; -1.7% in experiment [6].
